Experimental findings from PubChem BioAssay (EPA / NIEHS) are described below.

Calls of active or inactive are those of the source. The calls were made as follows: active = hit-call score of the fitted dose curve at least 0.9, where 1 is the maximum; inactive = score below 0.9.

Test [1] is described as follows: ATG_CMV_CIS: Attagene CIS-FACTORIAL HepG2 Assay for human CMV (Internal Marker) (AID 2282928).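 Also: endpoint acts as a background internal control marker rather than a target.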 Conditions: HepG2 CMV promoter reporter, transcription factor profiling; actives raise or lower the signal. In outline:
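Endogenous transcription factor activity read in HepG2 via transfected cis-promoter reporter units. After 24 h dosing, reporter mRNA measured by RT-PCR/capillary electrophoresis; gain or loss of signal fit relative to DMSO.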

A short description of test [2]: ATG_DR4_LXR_CIS: Attagene CIS-FACTORIAL HepG2 Assay for human Liver X Receptor (LXR), DR4 submotif (AID 2282929). Conditions: HepG2 Attagene DR4 cis-reporter, mRNA transcription; actives raise or lower the signal. In outline: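 Total RNA from 24 h-treated, MRTU-transfected HepG2 cells underwent reverse transcription, PCR, fluorescent primer extension and restriction digestion before capillary electrophoresis. Both increases and decreases in reporter signal were fitted against DMSO.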

Test [3] is described as follows: ATG_AP_2_CIS: Attagene CIS-FACTORIAL HepG2 Assay for human Activator Protein 2 (AP-2) (AID 2282932). The following applies: HepG2 AP-2 cis-reporter, Attagene transcription factor profiling; actives raise or lower the signal. In outline: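 HepG2 cells transiently transfected with cis-element reporter units and exposed for 24 h. Reporter mRNA measured by RT-PCR, FAM labelling, HpaI digestion and capillary electrophoresis. Changes in either direction fitted relative to DMSO.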

Test [4] addresses Transcription factor E2F1 (Homo sapiens) (UniProt Q01094). Nature of the test: ATG_E2F_CIS: Attagene CIS-FACTORIAL HepG2 Assay for human E2F Transcription Factor 1 (AID 2282935). The following applies: HepG2 Attagene cis-reporter, E2F reporter RNA transcripts; actives raise or lower the signal. In outline: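 Endogenous E2F1 activity read through cis-promoter reporter units transfected into HepG2. After 24 h compound treatment, reporter mRNA measured by RT-PCR, HpaI digestion and capillary electrophoresis. Bidirectional fit versus DMSO.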

Test [5] is described as follows: ATG_M_61_CIS: Attagene CIS-FACTORIAL HepG2 Assay for M61 Transcription Factor (Internal Marker) (AID 2282937). The following applies: HepG2 Attagene CIS-FACTORIAL M61 internal marker reporter; actives raise or lower the signal. In a few lines:
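Transfect HepG2 with MRTUs; dose 24 h; isolate RNA; reverse-transcribe with DNase I treatment; PCR-amplify, FAM-label and cut with HpaI for 2 h at 37 C; resolve by CE. Bidirectional fitting against DMSO.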

The nature of test [6]: ATG_EGR_CIS: Attagene CIS-FACTORIAL HepG2 Assay for human Early Growth Response 1 (EGR1) (AID 2282938). The following applies: HepG2 Attagene CIS-FACTORIAL EGR reporter mRNA; actives raise or lower the signal. In outline: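 After a 24 h treatment of transiently transfected HepG2 cells, total RNA was reverse-transcribed and reporter sequences PCR-amplified, labelled and run on capillary electrophoresis. Reporters sit under cis-regulatory promoters sensing endogenous factors.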

The nature of test [7]: ATG_Ets_CIS: Attagene CIS-FACTORIAL HepG2 Assay for human Erythroblast Transformation Specific (ETS) (AID 2282941). Conditions: HepG2 ETS cis-reporter transcription, actives raise or lower the signal. In outline: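 Steps: transfect HepG2 with multiple reporter units; treat compound 24 h; isolate RNA, DNase-treat, reverse-transcribe; PCR-amplify, label with 6-FAM, digest with HpaI; separate by capillary electrophoresis. Activity fitted both directions versus DMSO.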

Test [8] addresses Hepatocyte nuclear factor 3-beta (Homo sapiens) (UniProt Q9Y261). As to the kind of experiment: ATG_FoxA2_CIS: Attagene CIS-FACTORIAL HepG2 Assay for human Forkhead box A2 (FOXA2) (AID 2282942). Conditions: HepG2 cis-reporter transcription factor activity, 24 h; actives raise or lower the signal. In a few lines:
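24 h dosing of HepG2 bearing cis-reporter constructs; mRNA readout by RT-PCR/CE fluorescence; bidirectional fit, DMSO baseline.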

A short description of test [9]: ATG_FoxO_CIS: Attagene CIS-FACTORIAL HepG2 Assay for human Forkhead box O (FoxO) (AID 2282943). The following applies: HepG2 Attagene cis-reporter, FoxO element, mRNA; actives raise or lower the signal. In a few lines: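 Read-out: fluorescence of 6-FAM-labelled reporter cDNA fragments resolved by capillary electrophoresis. Transiently transfected HepG2 cells were dosed for 24 h; activity fitted in both directions relative to DMSO controls.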

Test [10] in a line: ATG_GATA_CIS: Attagene CIS-FACTORIAL HepG2 Assay for human GATA Binding Protein (AID 2282944). The following applies: HepG2 GATA cis-element reporter, Attagene multiplex mRNA; actives raise or lower the signal. In outline:
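DMSO serves as negative control and baseline for bidirectional fitting of reporter mRNA changes. HepG2 cells bearing transiently transfected cis-promoter reporters were exposed 24 h; transcripts detected via RT-PCR and capillary electrophoresis.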

The nature of test [11]: ATG_ISRE_CIS: Attagene CIS-FACTORIAL HepG2 Assay for human Interferon Regulatory Factor 1 (IRF1) binding to an Interferon-Stimulated Response Element (ISRE) (AID 2282948). The following applies: HepG2 ISRE cis-reporter (Attagene), mRNA transcription readout; actives raise or lower the signal. In outline: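 Transfected HepG2 (multiple reporter transcription units, cis elements) dosed 24 h. RNA → oligo(dT) RT → PCR → 6-FAM primer extension → HpaI → CE. DMSO = negative control/baseline.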

The nature of test [12]: ATG_M_32_CIS: Attagene CIS-FACTORIAL HepG2 Assay for M32 Transcription Factor (Internal Marker) (AID 2282949).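 Also: background control marker of the multiplexed CIS panel rather than a real target.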 Conditions: HepG2 Attagene cis-factorial M32 reporter, mRNA; actives raise or lower the signal. In a few lines: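 Fluorescent capillary electrophoresis peaks of HpaI-digested, FAM-labelled RT-PCR reporter products give the signal. Source: transiently transfected human liver HepG2 cells, 24 h after chemical dosing; bidirectional fitting against DMSO.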

The nature of test [13]: ATG_MRE_CIS: Attagene CIS-FACTORIAL HepG2 Assay for human Metal Responsive Element (MRE) (AID 2282954). The following applies: HepG2 MRE cis-reporter transcription, Attagene multiplex; actives raise or lower the signal. In outline: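 HepG2 cells transiently transfected with cis-element-driven reporter units; mRNA measured 24 h after dosing. Reporter transcripts quantified by RT-PCR, FAM labelling, HpaI digestion and capillary electrophoresis; bidirectional fit versus DMSO.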

Test [14] concerns the target Paired box protein Pax-6 (Homo sapiens) (UniProt P26367). As to the kind of experiment: ATG_Pax6_CIS: Attagene CIS-FACTORIAL HepG2 Assay for human Paired Box 6 (PAX6) (AID 2282956). Conditions: HepG2 CIS-FACTORIAL PAX6 reporter transcription, RNA readout; actives raise or lower the signal. In a few lines: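 Transient MRTU transfection of HepG2 → compound exposure 24 h → TriZol RNA, oligo(dT) RT → PCR, 6-FAM primer extension, HpaI cut → capillary electrophoresis; activity fitted both directions against DMSO.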

The nature of test [15]: ATG_PXRE_CIS: Attagene CIS-FACTORIAL HepG2 Assay for human Pregnane X Receptor Element (PXRE) (AID 2282957). Conditions: HepG2 Attagene CIS-FACTORIAL PXRE reporter, mRNA; actives raise or lower the signal. In a few lines:
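Transiently transfected HepG2 cells were dosed and incubated for 24 h. RNA was then isolated, DNase-treated, reverse-transcribed and reporter sequences amplified. Labeled, HpaI-digested fragments were quantified by capillary electrophoresis against DMSO.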

The nature of test [16]: ATG_Sox_CIS: Attagene CIS-FACTORIAL HepG2 Assay for human SRY-box transcription factor (SOX) (AID 2282960). The following applies: HepG2 Attagene cis-factorial SOX reporter, mRNA; actives raise or lower the signal. In a few lines: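 HepG2, cis reporter units, 24 h exposure. Reporter mRNA: RT-PCR → FAM labelling → HpaI → CE fluorescence. Bidirectional fit vs DMSO.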
The nature of test [17]: ATG_SREBP_CIS: Attagene CIS-FACTORIAL HepG2 Assay for human Sterol Regulatory Element Binding (SREBP) (AID 2282962). The following applies: HepG2 Attagene cis-factorial SREBP reporter, mRNA; actives raise or lower the signal. In outline:
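Transfected HepG2 (cis-regulated reporter library, endogenous TFs) → compound 24 h → total RNA → oligo(dT) RT → reporter-specific PCR → FAM primer extension, HpaI cut → CE fluorescence. Fit bidirectional vs DMSO.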

Test [18] is described as follows: ATG_TCF_b_cat_CIS: Attagene CIS-FACTORIAL HepG2 Assay for human T-Cell-Factor with beta-catenin (TCF/b-cat) (AID 2282965). The following applies: HepG2 TCF/beta-catenin cis-reporter transcription, actives raise or lower the signal. In a few lines:
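HepG2, transient MRTU transfection, cis-element-driven reporters (endogenous TFs). 24 h compound exposure. Readout: reporter mRNA by RT-PCR + 6-FAM primer extension, HpaI digest, capillary electrophoresis. Gain/loss fit vs DMSO baseline.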

Test [19] can be described thus: ATG_TAL_CIS: Attagene CIS-FACTORIAL HepG2 Assay for human TAL Basal Promoter (AID 2282966).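 Also: background control endpoint measuring basal TAL promoter reporter mRNA not a specific factor.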 Conditions: HepG2 Attagene cis-factorial TAL promoter reporter; actives raise or lower the signal. In outline:
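Readout: reporter mRNA, fluorescence by CE. System: HepG2, transient multi-reporter transfection, endogenous TF activity. Exposure: 24 h. Analysis: bidirectional, DMSO-normalized; background control.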

The nature of test [20]: ATG_TGFb_CIS: Attagene CIS-FACTORIAL HepG2 Assay for human Transforming Growth Factor (TGF) (AID 2282967). Conditions: HepG2 Attagene CIS TGFb reporter, mRNA transcription; actives raise or lower the signal. In outline: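 Transcript-level reporter readout: HepG2 transfectants, 24 h exposure, RNA to cDNA, reporter-specific PCR, fluorescent primer extension, capillary sizing against ROX standards. Gain- or loss-of-signal relative to DMSO.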

Chain of Transcription factor E2F1 (Homo sapiens) (Q01094 whole entry, looked up): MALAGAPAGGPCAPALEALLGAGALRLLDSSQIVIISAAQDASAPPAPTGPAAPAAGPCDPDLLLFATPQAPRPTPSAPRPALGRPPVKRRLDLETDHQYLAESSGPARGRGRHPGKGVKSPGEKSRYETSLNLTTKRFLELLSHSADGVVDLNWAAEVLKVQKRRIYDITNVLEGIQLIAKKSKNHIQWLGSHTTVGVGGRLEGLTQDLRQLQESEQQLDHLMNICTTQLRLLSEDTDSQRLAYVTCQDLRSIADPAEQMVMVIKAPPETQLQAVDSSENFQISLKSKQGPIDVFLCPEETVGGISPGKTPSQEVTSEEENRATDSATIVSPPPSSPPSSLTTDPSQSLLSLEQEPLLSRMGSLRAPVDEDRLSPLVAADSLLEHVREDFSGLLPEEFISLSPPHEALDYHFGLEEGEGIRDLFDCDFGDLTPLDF
Chain of Hepatocyte nuclear factor 3-beta (Homo sapiens) (Q9Y261 whole entry, looked up): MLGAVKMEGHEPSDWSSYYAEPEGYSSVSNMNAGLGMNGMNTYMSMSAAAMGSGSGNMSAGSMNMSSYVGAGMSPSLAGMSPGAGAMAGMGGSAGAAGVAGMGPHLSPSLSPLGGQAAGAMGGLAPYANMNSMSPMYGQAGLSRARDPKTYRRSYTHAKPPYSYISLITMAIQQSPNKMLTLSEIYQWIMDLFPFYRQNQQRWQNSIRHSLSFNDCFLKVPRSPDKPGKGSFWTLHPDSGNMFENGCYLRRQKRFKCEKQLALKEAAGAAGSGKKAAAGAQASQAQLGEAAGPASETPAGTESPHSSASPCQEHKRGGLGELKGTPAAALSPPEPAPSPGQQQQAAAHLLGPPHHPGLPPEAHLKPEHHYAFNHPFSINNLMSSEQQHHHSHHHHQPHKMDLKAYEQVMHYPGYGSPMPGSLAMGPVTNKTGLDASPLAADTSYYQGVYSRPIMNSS
Chain of Paired box protein Pax-6 (Homo sapiens) (P26367 whole entry, looked up): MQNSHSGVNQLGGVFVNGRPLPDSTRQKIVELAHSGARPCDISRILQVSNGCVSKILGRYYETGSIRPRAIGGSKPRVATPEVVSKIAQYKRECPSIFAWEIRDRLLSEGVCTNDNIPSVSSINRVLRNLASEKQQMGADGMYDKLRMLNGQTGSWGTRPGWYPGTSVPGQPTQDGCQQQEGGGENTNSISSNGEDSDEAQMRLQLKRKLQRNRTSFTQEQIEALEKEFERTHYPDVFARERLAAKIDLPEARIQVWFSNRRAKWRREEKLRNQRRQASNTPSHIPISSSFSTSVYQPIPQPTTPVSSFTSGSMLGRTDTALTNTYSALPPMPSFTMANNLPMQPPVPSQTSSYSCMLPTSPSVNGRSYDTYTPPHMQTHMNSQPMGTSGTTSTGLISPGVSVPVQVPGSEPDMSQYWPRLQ

For `O=C1Nc2ccc(Cl)cc2C(c2ccccc2)=NC1O` (stereo not given), the compound was classed as inactive in test [1], in test [2], in test [3], in test [4], in test [5] and in test [6]. The outcome in test [7], in test [8], in test [9], in test [10], in test [11] and in test [12] was inactive. In addition, the result in test [13], in test [14], in test [15], in test [16], in test [17] and in test [19] was inactive. The result in [20] was inactive. In addition, the concentration at half-maximal activity (AC50) (usually the concentration at which the activity in the assay is half-maximal) in test [18] is 28.9 µM (active).
Take `CC1(C)[C@H](C(=O)O[C@H](C#N)c2cccc(Oc3ccccc3)c2)[C@@H]1C=C(Br)Br`: the outcome in test [1], in [2], in test [3], in test [4], in test [5] and in test [6] was inactive. Moreover, the call in test [7], in test [8], in [9], in test [10], in test [11] and in [12] was inactive. Further, the compound was called inactive in test [13], in test [14], in [16], in test [17], in test [18] and in test [19]. Further, the AC50 in [15] was 0.312 µM (active); in test [20], 56.7 µM (active).
Take `CCC(C)c1cc([N+](=O)[O-])cc([N+](=O)[O-])c1OC(=O)C=C(C)C` (stereo not given): the compound was classed as inactive in test [1], in test [2], in test [3], in [5], in test [8] and in [10]. In addition, the result in test [12], in [17], in test [19] and in test [20] was inactive. For the same compound, the half-maximal activity concentration (AC50) in [4] was 151 µM (active); in test [6], 27.7 µM (active); in [7], 100 µM (active); in [9], 57.3 µM (active); in test [11] it was 141 µM (active); in [13], 27.5 µM (active). For the same compound, the half-maximal activity concentration (AC50) is 37.1 µM (active) in test [14], 0.787 µM (active) in [15], 53.7 µM (active) in test [16] and 31.8 µM (active) in test [18].
